Experimental data taken from PubChem BioAssay (NCATS).
Results filed as inconclusive are left out. Entries that show only a call come without a potency. A number with no mark means an inactive call. Activity calls are given as the source filed them. The call rests on the fitted dose curve; in most records, active means well fitted inhibition curve with a large enough effect; inconclusive means small, poorly fitted or top-dose-only effect; inactive means flat fitted curve, though single readings scatter.

Each molecule was assayed against Calcium and integrin-binding protein 1 (Homo sapiens) (UniProt Q99828) (assay: Primary qHTS for Identification of Calcium Integrin Binding Protein 1 (CIB1) Competitor (AID 1508620;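 on activity change, negative = inhibition: GST tagged CIB1 binding a fluorescein labelled alphaIIb integrin peptide tracer; top concentration of the series differs between compounds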)). Conditions: CIB1-GST / FITC-alphaIIb peptide fluorescence polarization; series mostly up to 114 µM.
Sequence of Calcium and integrin-binding protein 1 (Homo sapiens) (Q99828 whole entry, looked up): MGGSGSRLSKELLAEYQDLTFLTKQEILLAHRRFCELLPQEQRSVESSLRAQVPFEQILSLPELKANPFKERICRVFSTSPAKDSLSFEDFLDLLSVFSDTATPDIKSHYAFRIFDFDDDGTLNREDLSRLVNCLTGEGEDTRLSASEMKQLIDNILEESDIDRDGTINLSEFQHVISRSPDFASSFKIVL
Excerpt: Assay Provider: Ulhas P. Naik, PhD Sidney Kimmel Medical College Thomas Jefferson University, Philadelphia, PA Primary function of platelets is to maintain hemostasis. At the site of vascular injury, platelets adhere to adhesive proteins such as collagen and von Willebrand factor. Adherent platelets are activated and generate soluble platelet agonists such as thrombin, ADP and thromboxane A2. Following exposure of circulating platelets to these agonists, results in platelet shape change, granule secretion and activation of platelet integrin alphaIIb-beta3. Ligand binding to activated integrin alphaIIb-beta3 triggers outside-in signaling, leading to platelet aggregation, stabilization of platelet plug, and clot retraction. Upon atherosclerotic plaque rupture also causes platelet plug formation, which underlies a number of cardiovascular diseases such as myocardial infraction and stroke. A number of anti-platelet drugs such as aspirin, clopidogrel, prasugrel, vorapaxar, and eptifibatide are currently available to prevent the thrombotic complications. However, these anti-platelet agents have several limitations including inherent variability in individual responses, developing resistance, and serious bleeding side effects. For these reasons they are not suitable for long-term protection. Based on the experiences with current anti-platelet drugs, it appears that the most useful therapeutic approach is to intersect the secondary responses such as integrin outside-in signaling or recruitment of platelets by TxA2 and secreted ADP. Compounds, which can largely preserve the primary hemostatic function of platelets but inhibit secondary response will be most desired therapeutic agents for treatment of cardiovascular disease. CIB1 is a calcium integrin binding protein, which specifically interact with the alphaIIb subunit of integrin alphaIIb-beta3. Binding of CIB1 to alphaIIb regulates the outside-in signaling in platelets, which is needed for thrombus stabilization and thrombus growth. […] Therefore, we propose that discovery of a small molecule that can prevent the association of CIB1 and alphaIIb-beta3 will be a potential anti-platelet agent that can block the thrombus formation without undue effect on hemostasis. Reference: [1] Naik MU, Nigam A, Manrai P, et al. CIB1 deficiency results in impaired thrombosis: the potential role of CIB1 in outside-in signaling through integrin alpha IIb beta 3. J Thromb Haemost.
PROTOCOL TABLES SEQUENCE No. (1, 2, 3, etc.); […] (e.g., Cells, Incubation, Reagent, etc.); VALUE and DESCRIPTION. 1; Reagent; 3 uL; Protein or buffer (4/3x) 2; Compound; 46 nL; Control inhibitor / compound library 3; Time; 15 min; Room temperature incubation 4; Reagent; 1 uL; Fluorescent labeled peptide (4x) 5; Time; 1000 rpm; Centrifuge 6; Time; 15 min; Room temperature incubation 7; Detection; Ex 480/ Em 540; ViewLux Fluorescence Read NOTES (numbers refer to sequence above) 1; Protein Mixture: C1B1-GST (final concentrations of 1 uM). […] 3; Room temperature incubation. 4; Fluorescent Labeled Peptide: FITC-aIIb (final concentration of 100 nM). Sequence of alphaIIb peptide: Acetyl-[…]-FITC (purity is 95.83%). 5; Centrifuge 1000 rpm (164 g) for 15 seconds. 6; Room temperature incubation. 7; ViewLux Fluorescent Polization Read: excitation = 480(20) / emission = 540(25) S and P; FITC Dichroic mirror.
Potency means the concentration at half of the fitted maximal effect.

**Q.** `COc1ccccc1S(=O)(=O)Nc1ccc2c(c1)CN(C)C(=O)N2` was tested. Which Potency did it give?
**A.** Its Potency is “inactive”.

**Q.** With `CCn1nc(C2CCN(C(=O)CCO)CC2)nc1-c1cnc(N)c(-c2nnc(C(C)(C)C)o2)n1` as the molecule, how does the Potency read?
**A.** The Potency was “inactive”.

**Q.** Which Potency does the source give for `CCOC(=O)[C@@]1(CCCCCCOc2ccc(Cl)cc2)CO1` here?
**A.** Its Potency is “inactive”.

**Q.** How did the Potency turn out when `CN(C)CCOC(C)(c1ccccc1)c1ccc(Cl)cc1` (stereo not given) was run?
**A.** The Potency was “inactive”.

**Q.** How did the Potency turn out when `Cc1c(OCc2cccc(-c3ccc(C(=O)O)cc3)c2)cc2c(c1C)C(=O)C(C1CCCC1)C2` (stereo not given) was run?
**A.** The Potency was “inactive”.

**Q.** `Cc1nc(Nc2ccc(F)cc2)nc(N2CCc3ccccc3C2C)c1C` (stereo not given) was tested. Which Potency did it give?
**A.** Its Potency is “inactive”.

**Q.** Which Potency does the source give for `C/C=C/C=C/C=C/C(=O)O[C@@H]1C=C2COC(=O)[C@]2(O)[C@@]2(C)CCCC(C)(C)[C@H]12` here?
**A.** The Potency was “inactive”.

**Q.** For `COc1cc(S(C)(=O)=O)ccc1Nc1nc2ccc(-c3ccc(NC(=O)[C@H](C)c4ccc(F)cc4)cc3)cn2n1`, which Potency is on record?
**A.** Its Potency is “inactive”.

**Q.** With `CC1=C(C(=O)OC2CCCCC2)C(c2ccc([N+](=O)[O-])cc2)C2=C(CC(C)(C)CC2=O)N1` (stereo not given) as the molecule, how does the Potency read?
**A.** The Potency was 17.8 µM (active).

**Q.** With `C/C=C(\C)C(=O)OC1C=C(C)CC(OC(=O)c2ccc(O)cc2)C2C1(C)CCC2(O)C(C)C` (stereo not given) as the molecule, how does the Potency read?
**A.** The Potency was “inactive”.

**Q.** For `Cn1c(=O)c(F)c(Nc2ccc(I)cc2F)c2c(=O)n(CC(O)CO)cnc21` (stereo not given), which Potency is on record?
**A.** The Potency was “inactive”.

**Q.** `CC(OC1OCCN(Cc2n[nH]c(=O)[nH]2)C1c1ccc(F)cc1)c1cc(C(F)(F)F)cc(C(F)(F)F)c1` (stereo not given) was tested. Which Potency did it give?
**A.** The Potency was “inactive”.

**Q.** For `O=C(Nc1cc(C(F)(F)F)cc(C(F)(F)F)c1)c1cnc(Cl)nc1C(F)(F)F`, which Potency is on record?
**A.** Its Potency is “inactive”.

**Q.** With `O=C(NCCCN1CCOCC1)c1cnn2c(-c3ccccc3)cc(-c3ccccc3)nc12` as the molecule, how does the Potency read?
**A.** Its Potency is “inactive”.

**Q.** Which Potency does the source give for `Cn1nc(C(C)(C)C)cc1C(=O)N[C@@H](Cc1cccc(Cl)c1)C(=O)NCC#N` here?
**A.** The Potency was “inactive”.

**Q.** `C=CC(C)(C)C12CC3C(=O)N4C(CC5(C(C)(C)C=C)c6ccccc6NC45)C(=O)N3C1Nc1ccccc12` (stereo not given) was tested. Which Potency did it give?
**A.** The Potency was “inactive”.

**Q.** How did the Potency turn out when `O=C(c1cc(Cc2n[nH]c(=O)c3ccccc23)ccc1F)N1CCCNCC1` was run?
**A.** The Potency was “inactive”.

**Q.** `O=C(Nc1ccc(Cl)cc1)C1CCCN(C(=O)c2cccc(-c3ccco3)c2)C1` (stereo not given) was tested. Which Potency did it give?
**A.** Its Potency is “inactive”.

**Q.** For `C[C@@H]1O[C@@H](O[C@H]2[C@@H](OC(=O)[C@]34CCC(C)(C)CC3C3=CCC5[C@@]6(C)C[C@H](O)[C@H](O[C@@H]7O[C@H](CO)[C@@H](O)[C@H](O)[C@H]7O[C@@H]7OC[C@@H](O)[C@H](O)[C@H]7O)[C@@](C)(C(=O)O)C6CC[C@@]5(C)[C@]3(C)CC4)OC[C@H](O)[C@@H]2O)[C@H](O)[C@H](O)[C@H]1O[C@@H]1OC[C@@H](O)[C@H](O)[C@H]1O` (stereo not given in full), which activity change, negative = inhibition is on record?
**A.** The activity change, negative = inhibition was -5.44% [at 12.4 µM].

**Q.** For `CCN(CCNC(=O)Nc1ccccc1Br)c1cccc(C)c1`, which Potency is on record?
**A.** The Potency was “inactive”.

**Q.** With `C=C1CC[C@@H]2[C@](C)(CO)[C@H](O)CC[C@@]2(C)[C@@H]1CC(=O)C1=CCOC1=O` as the molecule, how does the Potency read?
**A.** The Potency was “inactive”.

**Q.** `C=C(C)C(=O)OC1CC(CO)CCC/C(CO)=C/C2OC(=O)C(=C)C21` (stereo not given) was tested. Which Potency did it give?
**A.** The Potency was “inactive”.

**Q.** How did the Potency turn out when `O=C(Nc1ccccc1C(=O)Nc1ccc(CCO)cc1)c1ccc([N+](=O)[O-])cc1` was run?
**A.** The Potency was “inactive”.

**Q.** How did the Potency turn out when `C/C1=C\CCC2=CC(OC2=O)C(C)(C)/C=C/C1=O` (stereo not given) was run?
**A.** The Potency was “inactive”.

**Q.** Which Potency does the source give for `COc1cc2ncnc(Nc3ccc(F)c(Cl)c3)c2cc1O` here?
**A.** Its Potency is “inactive”.

**Q.** How did the Potency turn out when `C=C1C(=O)OC2/C=C(\CO)CC/C=C(\C=O)C(OC)C(OC(=O)C(C)CC)C12` (stereo not given) was run?
**A.** Its Potency is “inactive”.

**Q.** `CC(C)Oc1ccc(-c2cnc3c(-c4ccnc5ccccc45)cnn3c2)cc1` was tested. Which Potency did it give?
**A.** Its Potency is “inactive”.

**Q.** With `Nc1nc2c(ncn2C2OC3COP(=O)(O)OC3C2O)c(=O)[nH]1` (stereo not given) as the molecule, how does the Potency read?
**A.** The Potency was “inactive”.

**Q.** `COC(=O)N1CCC(n2ncc3c(N4CCOCC4)nc(-c4ccc(NC(=O)NC5CC5)cc4)nc32)CC1` was tested. Which Potency did it give?
**A.** The Potency was “inactive”.

**Q.** Which Potency does the source give for `N#Cc1ccc(-c2ccc(S(=O)(=O)Nc3cccc(N)n3)cc2)cc1` here?
**A.** The Potency was “inactive”.

**Q.** `Cc1ccnc(NC(=O)C(C)c2cccc(C(=O)c3ccccc3)c2)c1` (stereo not given) was tested. Which Potency did it give?
**A.** Its Potency is “inactive”.

**Q.** Which Potency does the source give for `CC(C)c1ccc(NC(=O)Cn2cnc3c2c(=O)n(C)c(=O)n3C)cc1` here?
**A.** The Potency was “inactive”.

**Q.** With `C=C(C)[C@@H]1CC=C(COC(=O)NC(=O)c2ncn3c(=O)n(C)nnc23)CC1` as the molecule, how does the Potency read?
**A.** Its Potency is “inactive”.

**Q.** For `CC1CCCC(O)CC(=O)c2c(O)cc(O)cc2CC(=O)O1` (stereo not given), which Potency is on record?
**A.** The Potency was “inactive”.

**Q.** How did the Potency turn out when `C=C(NC(=O)C(=C)NC(=O)c1csc(C2=NC3c4csc(n4)C4NC(=O)c5csc(n5)C(C(C)(O)C(C)O)NC(=O)C5CSC(=N5)/C(=C/C)NC(=O)C(C(C)O)NC(=O)c5csc(n5)C3(CC2)NC(=O)C(C)NC(=O)C(=C)NC(=O)C(C)NC(=O)C(C(C)CC)NC2C=Cc3c(C(C)O)cc(nc3C2O)C(=O)OC4C)n1)C(N)=O` (stereo not given) was run?
**A.** The Potency was “inactive”.

**Q.** `CCCCc1ccc(NS(=O)(=O)c2ccc(F)cc2)cc1` was tested. Which Potency did it give?
**A.** Its Potency is “inactive”.

**Q.** Which Potency does the source give for `C=C1CC[C@@H](O)[C@]2(C)C[C@H]3OC(=O)C(=C)[C@H]3CC12` (stereo not given in full) here?
**A.** The Potency was “inactive”.

**Q.** For `C=C1C(=O)O[C@@H]2/C=C(\CO)CC/C=C(/C=O)C[C@H](O)[C@@H]12`, which Potency is on record?
**A.** The Potency was “inactive”.

**Q.** `Cn1ccc(NC(=O)c2cc(Oc3ccc(C(=O)N4CCC4)c(F)c3)c3c(c2)OC(C)(C)C3)n1` was tested. Which Potency did it give?
**A.** The Potency was “inactive”.

**Q.** Which Potency does the source give for `C=C1C(=O)O[C@@H]2/C=C(\CO)CC/C=C(/C=O)C[C@@H](O)[C@@H]12` here?
**A.** The Potency was “inactive”.
